The values below come from the supplement of paper PMC6555819.

This test concerns PPARg:RXRa DBDmut IVT, anti-RXR (DBD mutation: RXRa K156A/R161A, NR concentration 270 nM, RXRa partner concentration 90 nM). Briefly: PBM binding z-score (relative to random genomic background probes); higher = stronger binding; sequences stand for … in GC…GCGATTGACAGCGTAGAATGAAGG
In short, it runs like this:
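Binding z-scores take random background probes as their reference. They come from custom Agilent 4×180K protein-binding microarrays incubated 1 h with ligand-free nuclear receptor dimers, with antibodies against each partner (one per run) detecting binding. Scanned fluorescence was regression-normalized.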
The sequence GCTAGCAGGCCATTTGAGTCACTCAATGACGGGC had a PBM binding z-score of 0.829.
Turning to TAGCCTAGGTCATTCAGGGGCCAGTATAGAAAGC, the PBM binding z-score amounted to 1.64.
The sequence ATCTCTAGTTAAAGTTCAGTGAAAGATCGATAGA showed a PBM binding z-score of 0.143.
The sequence ATATGTAGGTTAGCTGGGTTCATTCAGACTAGGC yielded a PBM binding z-score of 6.03.
In turn, TCTATTAGTTCATTAGGGCAACCGAAACAGCGGA showed a PBM binding z-score of 2.92.
On to CCTGCTAGGTCATGGTCCGCTAATCTACAGTATG, for which the PBM binding z-score turned out to be 4.12.
TGTAGCAGGCCAGAGGGTCACTCAAGAGGTACGG yielded a PBM binding z-score of -1.03.
For the sequence CGAACTAGGTCAGAACAAGACAGTGAAGGATGAT, the PBM binding z-score is 7.36.
In turn, ATCTCTAGGTAACAAGTTGAGTGAAAGAGAGGAC returned a PBM binding z-score of 3.42.
In the case of AGTCAAAGCTCAGGACGAGGTAACGTAAAGCACG, the PBM binding z-score is -0.71.
Next, ACTAGTTGGTCAGCTGAGGTCAGACACAATTCGG: 1.02; CCTTACGGGTCACGCGGTTATAGCACGACGAGCG: 4.11; TCTTGTAGAGCAAGCAGGTTAAGAAAGCCTGAGT: 1.77.
The same measure for ATACCAAGGGGATCGTGAGGTCGTTGATACTAAC: -0.449; for AGTCAAAGTTCAGGTCGAGGTAACGTAAAGCACG: -0.195; for CCAGACAGGTGAGAAGGTAACCCAGCCTCGATTA: 1.18.
Next, CCTAGCAGGCCAATCTGGGTCACTCAAGGCTTGA: 4.72; TCATATAGGTACAGGTGAAAGTCGAACGATATGA: 2.01.
CAAACTAGGTCAAGGACAAAGTCGGTTTGTGCCA registered a PBM binding z-score of 8.57.
For the sequence TCAAATAGGTAATACAGGTGAAAGTCGGCATCTA, the PBM binding z-score was found to be 3.6.
GCTTGTAGATCGAGGTTAAGAAAGACTAAGCTAA: the PBM binding z-score amounted to 0.155.
In turn, ACTATTAGTTCAGACGAGGGCAACCGATAGGTTG yielded a PBM binding z-score of 0.264.
